Results published in PubChem BioAssay AID1159580 (chemical genetic matrix, 2015).
Where “and” joins values, the source holds several entries; their conditions need not be identical. Equal values may be shown once. Screen size: about 5,500 compounds; about 2,000 (36%) were called active. About 18% were inconclusive and are not listed. Cut-off read from the data, not from the text of the source: active = normalized growth mostly below about 0.91 (no sharp cut-off); inconclusive = no clear call, values can overlap the other calls; inactive = mostly above about 0.92. Some of the results follow.

Assay: chemical genetic growth profiling, strain panel (AID 1159580);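 note: tested at 20 µM; growth read once vehicle control cultures reached saturation at 30 °C; 1 = growth at the plate median or of vehicle wells; lower values mean less growth of the strain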
Settings: S. cerevisiae deletion strains, growth OD

Measured: normalized growth

CC1CCC(NC(=O)N(CCCl)N=O)CC1 (stereo not drawn)
active: locus YAL021C, strain ccr4, hits give low values 0.899 | locus YAL026C, strain drs2, hits give low values 0.24 | locus YAL030W, strain snc1, hits give low values 0.796 | locus YBR009C, strain hhf1, hits give low values 0.244 | locus YBR023C, strain chs3, hits give low values 0.876 | locus YBR171W, strain sec66, hits give low values 0.68 | locus YBR231C, strain swc5, hits give low values 0.755 | locus YBR279W, strain paf1, hits give low values 0.863 | locus YCL011C, strain gbp2, hits give low values 0.095 | locus YCL016C, strain dcc1, hits give low values 0.703 | locus YCL061C, strain MRC1, hits give low values 0.335 | locus YCL069W, strain vba3, hits give low values 0.834 | locus YCR088W, strain abp1, hits give low values 0.182 | locus YDR001C, strain nth1, hits give low values 0.678 | locus YDR137W, strain rgp1, hits give low values 0.718 | locus YDR159W, strain sac3, hits give low values 0.852 | locus YDR334W, strain swr1, hits give low values 0.187 | locus YDR392W, strain spt3, hits give low values 0.126 | locus YDR502C, strain sam2, hits give low values 0.859 | locus YEL003W, strain gim4, hits give low values 0.0715 | locus YEL037C, strain rad23, hits give low values 0.865 | locus YEL061C, strain CIN8 (second series), hits give low values 0.339 | locus YER015W, strain faa2, hits give low values 0.593 | locus YER016W, strain bim1, hits give low values 0.895 | locus YER155C, strain BEM2 (second series), hits give low values 0.112 | locus YFR010W, strain ubp6, hits give low values 0.85 | locus YGL173C, strain kem1, hits give low values 0.895 | locus YGL227W, strain vid30, hits give low values 0.07 | locus YGL240W, strain doc1, hits give low values 0.8 | locus YGL253W, strain hxk2, hits give low values 0.771 | locus YHR013C, strain ard1, hits give low values 0.578 | locus YHR027C, strain rpn1, hits give low values 0.695 | locus YHR142W, strain chs7, hits give low values 0.476 | locus YIL125W, strain kgd1, hits give low values 0.929 | locus YJL092W, strain hpr5, hits give low values 0.644 | locus YJL095W, strain BCK1 (second series), hits give low values 0.887 | locus YJL115W, strain asf1, hits give low values 0.622 | locus YJL129C, strain trk1, hits give low values 0.196 | locus YJL164C, strain tpk1, hits give low values 0.545 | locus YJL166W, strain qcr8, hits give low values 0.427 | locus YJR043C, strain POL32, hits give low values 0.662 | locus YKL085W, strain MDH1 (second series), hits give low values 0.912 | locus YKL085W, strain MDH1, hits give low values 0.912 | locus YKR001C, strain vps1, hits give low values 0.841 | locus YKR026C, strain gcn3, hits give low values 0.225 | locus YKR091W, strain srl3, hits give low values 0.81 | locus YLL026W, hits give low values 0.289 | locus YLL041C, strain sdh2, hits give low values 0.657 | locus YLR027C, strain aat2, hits give low values 0.344 | locus YLR221C, strain rsa3, hits give low values 0.0809 | locus YLR258W, strain gsy2, hits give low values 0.728 | locus YLR262C, strain YPT6 (second series), hits give low values 0.635 | locus YLR320W, strain mms22, hits give low values 0.232 | locus YLR342W, strain FKS1, hits give low values 0.819 | locus YLR357W, strain rsc2, hits give low values 0.549 | locus YLR418C, strain cdc73, hits give low values 0.554 | locus YML120C, strain ndi1, hits give low values 0.128 | locus YMR058W, strain fet3, hits give low values 0.216 | locus YMR125W, strain sto1, hits give low values 0.0911 | locus YMR129W, hits give low values 0.0909 | locus YMR205C, strain PFK2, hits give low values 0.728 | locus YNL071W, strain lat1, hits give low values 0.0878 | locus YNL209W, strain ssb2, hits give low values 0.798 | locus YNL248C, strain rpa49, hits give low values 0.0991 | locus YNL307C, strain MCK1, hits give low values 0.89 | locus YNL322C, strain KRE1 (second series), hits give low values 0.121 | locus YOR001W, strain rrp6, hits give low values 0.084 | locus YOR070C, strain gyp1, hits give low values 0.658 | locus YOR083W, strain WHI5, hits give low values 0.598 | locus YOR106W, strain vam3, hits give low values 0.598 | locus YOR184W, strain ser1, hits give low values 0.161 | locus YOR265W, strain rbl2, hits give low values 0.894 | locus YOR270C, strain vph1, hits give low values 0.503 | locus YOR290C, strain snf2, hits give low values 0.853 | locus YPL051W, strain arl3, hits give low values 0.816 | locus YPL078C, strain atp4, hits give low values 0.878 | locus YPL106C, strain sse1, hits give low values 0.823 | locus YPL240C, strain hsp82, hits give low values 0.795 | strain wtn01, hits give low values 0.858
inactive: locus YBL061C, strain skt5, hits give low values 0.965 | locus YBR021W, strain FUR4, hits give low values 1.02 | locus YBR229C, strain ROT2, hits give low values 0.998 | locus YCL029C, strain bik1, hits give low values 1.01 | locus YDL005C, strain med2, hits give low values 0.952 | locus YDL035C, strain GPR1, hits give low values 0.946 | locus YDL040C, strain nat1, hits give low values 0.983 | locus YDL074C, strain BRE1, hits give low values 0.874 | locus YDL101C, strain DUN1, hits give low values 0.995 | locus YDL134C, strain PPH21, hits give low values 0.995 | locus YDL185W, strain tfp1, hits give low values 1.01 | locus YDL192W, strain arf1, hits give low values 1 | locus YDR069C, strain doa4, hits give low values 0.958 | locus YDR101C, strain arx1, hits give low values 0.99 | locus YDR150W, strain NUM1, hits give low values 0.998 | locus YDR162C, strain NBP2, hits give low values 0.968 | locus YDR195W, strain ref2 0.994 | locus YDR297W, strain sur2, hits give low values 0.951 | locus YDR318W, strain mcm21, hits give low values 0.979 | locus YDR335W, strain msn5, hits give low values 0.933 | locus YDR388W, hits give low values 1.01 | locus YEL061C, strain CIN8, hits give low values 0.992 | locus YER110C, hits give low values 1.01 | locus YER111C, strain swi4, hits give low values 0.961 | locus YER155C, strain BEM2, hits give low values 1 | locus YER167W, strain BCK2, hits give low values 0.938 | locus YGL078C, strain dbp3, hits give low values 0.957 | locus YGL086W, strain mad1, hits give low values 0.937 | locus YGL167C, strain pmr1, hits give low values 0.98 | locus YGL248W, strain PDE1, hits give low values 1 | locus YGR135W, strain pre9, hits give low values 0.935 | locus YGR252W, strain gcn5, hits give low values 0.993 | locus YHR030C, strain SLT2, hits give low values 0.991 and 0.89 | locus YHR079C, strain IRE1 (second series), hits give low values 1 | locus YHR079C, strain IRE1, hits give low values 0.866 | locus YHR094C, strain hxt1, hits give low values 1.01 | locus YHR129C, strain ARP1, hits give low values 0.974 | locus YHR200W, strain rpn10, hits give low values 0.982 | locus YIL066C, strain RNR3, hits give low values 0.949 | locus YIL073C, strain SPO22, hits give low values 1.02 | locus YIR030C, strain dcg1, hits give low values 0.995 | locus YJL095W, strain BCK1, hits give low values 0.928 and 0.908 | locus YJL134W, strain LCB3, hits give low values 0.997 | locus YJL154C, strain vps35, hits give low values 0.975 | locus YJL168C, strain set2, hits give low values 1.01 | locus YJL187C, strain SWE1 (second series), hits give low values 1 | locus YJR066W, strain TOR1, hits give low values 0.894 | locus YKL009W, strain mrt4, hits give low values 0.921 | locus YKL068W, hits give low values 0.983 | locus YKL160W, strain elf1, hits give low values 0.914 | locus YKL190W, strain CNB1, hits give low values 0.996 | locus YLL001W, strain dnm1, hits give low values 0.929 | locus YLR039C, strain RIC1, hits give low values 0.771 | locus YLR058C, strain SHM2, hits give low values 0.995 | locus YLR102C, strain apc9, hits give low values 1.01 | locus YLR113W, strain HOG1, hits give low values 0.902 | locus YLR262C, strain YPT6, hits give low values 0.656 | locus YLR268W, strain sec22, hits give low values 0.894 | locus YLR330W, strain CHS5, hits give low values 0.977 | locus YLR342W, strain FKS1 (second series), hits give low values 0.991 | locus YLR370C, strain arc18, hits give low values 0.913 | locus YLR371W, strain rom2, hits give low values 0.941 | locus YLR384C, strain iki3, hits give low values 0.956 | locus YML016C, strain PPZ1, hits give low values 1 | locus YML032C, strain rad52, hits give low values 1.01 | locus YML124C, strain tub3, hits give low values 1 | locus YMR078C, strain ctf18, hits give low values 1 | locus YMR223W, strain ubp8, hits give low values 0.974 | locus YMR231W, strain pep5, hits give low values 0.981 | locus YMR307W, strain GAS1, hits give low values 0.721 | locus YNL067W, strain RPL9B, hits give low values 0.926 | locus YNL153C, strain GIM3, hits give low values 0.882 | locus YNL183C, strain NPR1, hits give low values 0.9 | locus YNL233W, strain BNI4, hits give low values 0.917 | locus YNL250W, strain rad50, hits give low values 0.94 | locus YNL271C, strain bni1, hits give low values 0.93 | locus YNL298W, strain CLA4, hits give low values 0.957 | locus YNL322C, strain KRE1, hits give low values 0.985 | locus YNR049C, strain mso1, hits give low values 0.939 | locus YNR052C, strain pop2, hits give low values 1.02 | locus YOL012C, strain htz1 0.346 | locus YOL147C, strain pex11, hits give low values 1 | locus YOR061W, strain CKA2, hits give low values 1 | locus YOR069W, strain VPS5, hits give low values 0.998 | locus YOR080W, strain dia2, hits give low values 0.988 | locus YOR136W, strain idh2, hits give low values 0.992 | locus YOR144C, strain elg1, hits give low values 0.998 | locus YOR231W, strain MKK1, hits give low values 0.89 | locus YOR316C, strain cot1, hits give low values 1 | locus YPL256C, strain CLN2, hits give low values 0.855 | locus YPR119W, strain clb2, hits give low values 1 | locus YPR141C, strain kar3, hits give low values 0.979 | locus YPR163C, strain tif3, hits give low values 0.964 | locus YPR167C, strain met16, hits give low values 0.999
